About 79,000 compounds went through this panel and 15% of them were active in at least one assay; those are over-represented in the sample as a whole. A number with no mark means an inactive call. Active and inactive are the calls of the source. Cut-off read from the data, not from the text of the source: active = growth inhibition above about 70%; inactive = the rest.
What was measured:
[1] = NCI Yeast Anticancer Drug Screen. Data for the rad50 strain (AID 155);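 note: 0% = growth of vehicle-only cultures of the same strain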; details: S. cerevisiae rad50 strain growth inhibition, active compounds read high
In short: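 Cells are treated with compound, grown, and their growth is then scored against vehicle-only cultures of the same repair-deficient yeast strain.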

[2] = NCI Yeast Anticancer Drug Screen. Data for the mec2-1 strain (AID 157); details: S. cerevisiae mec2-1 strain, active compounds read high
In short: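 Vehicle-treated cultures served as reference for growth inhibition of compound-exposed mec2-1 yeast.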

[3] = NCI Yeast Anticancer Drug Screen. Data for the sgs1 mgt1 strain (AID 161);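 note: 0% = growth of cultures given vehicle only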; details: S. cerevisiae sgs1 mgt1 strain, active compounds read high
In short: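 Read-out: growth inhibition vs vehicle controls. Cells: mutant yeast strain deficient in DNA damage repair.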

[4] = NCI Yeast Anticancer Drug Screen. Data for the cln2 rad14 strain (AID 165);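 note: 0% = growth equal to vehicle treated cultures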; details: S. cerevisiae cln2 rad14 strain, active compounds read high
In short: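 Each compound was tested on cln2 rad14 yeast. Inhibition of growth was calculated against vehicle-exposed controls.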

[5] = NCI Yeast Anticancer Drug Screen. Data for the bub3 strain (AID 167); details: S. cerevisiae bub3 mutant strain, active compounds read high
In short: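 Part of a panel of yeast mutants defective in DNA damage repair or cell cycle regulation. Each strain is grown with compound, and inhibition is calculated relative to solvent-treated cultures.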

[6] = NCI Yeast Anticancer Drug Screen. Data for the mlh1 rad18 strain (AID 175); details: S. cerevisiae mlh1 rad18 strain growth inhibition, active compounds read high
In short: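 Vehicle-treated cultures served as the reference for growth inhibition in a yeast strain carrying DNA damage repair alterations exposed to each compound.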

[7] = at 5.0 µM (retest, dose inferred, filed as 0.5)
[8] = at 50.0 µM (retest, dose inferred, filed as 5.0)

Row | Compound | growth inhibition [1, 7] [%] | growth inhibition [1, 8] | growth inhibition ([1]; at 50.0 µM) | growth inhibition [2, 7] [%] | growth inhibition [2, 8] | growth inhibition ([2]; at 50.0 µM) | growth inhibition [3, 7] [%] | growth inhibition [3, 8] | growth inhibition ([3]; at 50.0 µM) | growth inhibition [4, 7] [%] | growth inhibition [4, 8] | growth inhibition ([4]; at 50.0 µM) | growth inhibition [5, 7] [%] | growth inhibition [5, 8] | growth inhibition ([5]; at 50.0 µM) | growth inhibition [6, 7] [%] | growth inhibition [6, 8] | growth inhibition ([6]; at 50.0 µM)
1 | O=C1C(c2c[nH]c3ccccc23)=Nc2ccc(Br)cc21 | 19 | 33% | 86.8% (active) | 26 | 35% | 61.4% | 25 | 29% | 73% (active) | 15 | 34% | 53.5% | 45 | 53% | 90% (active) | 24 | 35% | 83.7% (active)
2 | CC(C)c1ccc(C(=O)C2CC2)cc1 | -23 | 0% | 34.6% | -10 | -27% | 42.9% | -12 | -14% | 50.6% | 9 | 24% | 40.5% | -29 | -20% | 65.3% | -22 | -18% | 21%
3 | COc1cc(C(c2cc3c(cc2O)OCO3)N2CCN(C(c3cc(OC)c(O)c(OC)c3)c3cc4c(cc3O)OCO4)CC2)cc(OC)c1O (configuration not stated) | -3 | 7% | 26.3% | 1 | 16% | 41% | -2 | 15% | 43.6% | 0 | -12% | -36.5% | 1 | 10% | 33.8% | 0 | 7% | 51.2%
4 | O=c1cc(-c2ccccc2)oc2ccc(-c3ccc4oc(-c5ccccc5)cc(=O)c4c3)cc12 | 8 | 40% | 37.3% | 7 | 16% | 40.6% | -10 | 82% (active) | 31.7% | -1 | 39% | 28.4% | 5 | 89% (active) | 59% | 13 | 25% | 87.8% (active)
5 | C=CCOc1cc(NC(=S)c2sccc2C)ccc1Cl | 3 | 88% (active) | 81.5% (active) | -5 | 89% (active) | 87.2% (active) | -9 | 88% (active) | 85% (active) | 2 | 89% (active) | 80.2% (active) | 28 | 94% (active) | 81.3% (active) | 3 | 91% (active) | 81.9% (active)
6 | O=C1OC(c2ccc3c(c2)OCO3)Sc2ccccc21 (configuration not stated) | 11 | 24% | 30.1% | -4 | -9% | 9.85% | 1 | 10% | 23.4% | -2 | 4% | -2.5% | 9 | 52% | 68.3% | -6 | 27% | 25.8%
7 | CCCCCCCCC(=O)Cl | 11 | 82% (active) | 74.4% (active) | 9 | 61% | 47.9% | 10 | 64% | 77.5% (active) | 6 | 38% | 27.1% | 0 | 77% (active) | 69.3% | 6 | 69% | 88.3% (active)
8 | O=S(=O)(Nc1ccccc1-c1ccc(Cl)cc1)c1ccccc1 | -6 | 14% | 98.9% (active) | -8 | 8% | 52.9% | -7 | -56% | 97.5% (active) | -12 | 95% (active) | 98% (active) | 2 | 91% (active) | 54.9% | -8 | 57% | 73.7% (active)
9 | CC(C)NC(=O)OCc1c(CO)c2c(n1C)-c1ccccc1CC2 | -5 | 96% (active) | 95.9% (active) | -4 | 96% (active) | 98% (active) | 50 | 96% (active) | 97.8% (active) | -10 | 95% (active) | 96.8% (active) | -3 | 96% (active) | 98.3% (active) | 11 | 96% (active) | 95.5% (active)
10 | COc1ccc(/C(Cl)=C(\C=O)c2ccc(Cl)c(Cl)c2)cc1 | 2 | 49% | 99% (active) | 8 | 70% (active) | 98.9% (active) | 13 | 85% (active) | 99.3% (active) | -10 | 55% | 92.5% (active) | 41 | 82% (active) | 97.8% (active) | 27 | 79% (active) | 98.2% (active)
11 | O=C(Nc1ccccc1Cl)c1ccc(Cl)c(Cl)c1 | 4 | 0% | -0.85% | 4 | 2% | 1% | 1 | 1% | 10.2% | 2 | -2% | 29.6% | 1 | -3% | 2.2% | -1 | 1% | -18.2%
12 | O=[N+]([O-])c1ccc2c(c1)Cc1cc(Cl)ccc1-2 | 7 | 6% | 14.1% | 2 | 5% | -13.9% | 1 | -2% | -11.4% | -5 | 3% | 81.4% (active) | 4 | 7% | -14.3% | 6 | 5% | 46.1%
13 | CN(C)CCCNc1c2ccccc2nc2ccc(F)cc12 | 0 | 24% | 27.2% | -8 | 26% | 24.4% | 6 | 24% | 15.2% | 8 | 21% | 81.8% (active) | 0 | 6% | 42.5% | 14 | 27% | 36.8%
14 | O=C(C(Cl)Cl)N(O)c1ccccc1OCc1ccccc1 | 10 | 52% | 72.2% (active) | 9 | 73% (active) | 41.9% | 8 | 94% (active) | 90% (active) | 6 | 27% | 34.4% | 2 | 67% | 62.4% | 56 | 95% (active) | 89% (active)
15 | CC/C(=C(\CC)c1ccc(O)c(CN(CCO)CCO)c1)c1ccc(O)cc1 | -3 | 11% | 36.9% | -1 | 5% | 22.2% | -2 | 28% | 69.2% | 0 | -1% | 0.6% | -5 | 25% | 12.5% | -2 | 33% | 73.6% (active)
16 | Cn1nc(-c2ccccc2NC(=O)C(F)(F)F)c(=O)n(C)c1=S | -3 | 37% | 56.9% | 3 | 21% | 43.9% | 14 | 25% | 50.5% | -3 | 14% | 33.6% | 4 | 27% | 27.7% | 0 | 34% | 73.9% (active)
17 | Cc1ccc(S(=O)(=O)OC2COC3C(OS(=O)(=O)c4ccc(C)cc4)COC23)cc1 (configuration not stated) | -2 | -13% | 19.6% | -7 | 4% | 9.8% | 12 | -27% | 26.4% | 1 | -5% | 46% | 0 | -11% | 96.6% (active) | -39 | -63% | 4%
18 | COc1cc(C2C(Cl)C(=O)N2NC(=O)c2ccccc2O)cc(OC)c1OC (configuration not stated) | -8 | 77% (active) | 76.3% (active) | -10 | 70% (active) | 70.5% (active) | 1 | 81% (active) | 78.8% (active) | -2 | 40% | 35.2% | -11 | 48% | 80.8% (active) | 6 | 87% (active) | 78.8% (active)
19 | CCOc1ccc(/C=C\c2ccnc3ccccc23)cc1OCC | -5 | 97% (active) | 98.3% (active) | -1 | 99% (active) | 97% (active) | 1 | 99% (active) | 50.9% | -3 | 99% (active) | 98.2% (active) | 5 | 99% (active) | 97.3% (active) | -13 | 98% (active) | 96.3% (active)
